HP1b binding inh – HP1-beta chromodomain-methylated histone interaction inhibition; Potency, µM (series often up to 114 µM), inactives show at the highest dose activity change, negative = inhibition, most hits filed as inhibitors; P83916; hit rate 0.56% among 390,000; AlphaScreen HP1-beta / biotin-H3K9me3 peptide binding; AID 540317; further: potency means the concentration at half of the fitted maximal effect; nearly all actives have a fitted effect of over 70% in size
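HP1-beta protein (50 nM final) preincubated 30 min at room temperature with biotinylated H3(1-18)K9me3 peptide (50 nM) in PBS pH 7.4, 0.01% Tween-20, then compound added for 30 min. AlphaScreen streptavidin donor/nickel chelate acceptor beads (10 ug/mL final), 30 min dark, luminescence read.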
PI5P4K alpha inh – blocks human PI5P4K alpha kinase activity; hit rate 1.2% among 330,000; P48426; AID 652105; max response, %; PI5P4Kalpha enzyme, ADP-Glo luminescence, 60 min; hits give low values; active means max response of -50% or lower; inconclusive means between -30% and -50%; inactive means -30% or higher; further: value at the top dose of about 77 µM; on the % scale 0 is the no-effect control and ±100 the full control effect
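Enzyme plus substrate dispensed, test compounds pinned in, then ATP (5 microM final) added. After 60 min at RT, ADP-Glo reagent 1 for 45 min and reagent 2 for 30 min preceded luminescence imaging.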
BAZ2B block – BAZ2B (human) inhibition; Q9UIF8; AlphaScreen BAZ2B-H3K14Ac peptide displacement; Potency, µM (highest dose often 114 µM), for inactives: top-dose activity change, negative = inhibition, hits mostly inhibitors; hit rate 4.4% among 360,000; AID 504333; further: potency means the concentration at half of the fitted maximal effect; on the % scale 0 is the no-effect control and ±100 the full control effect; nearly all actives have a fitted effect of over 60% in size
Target sequence (Q9UIF8 whole entry, looked up): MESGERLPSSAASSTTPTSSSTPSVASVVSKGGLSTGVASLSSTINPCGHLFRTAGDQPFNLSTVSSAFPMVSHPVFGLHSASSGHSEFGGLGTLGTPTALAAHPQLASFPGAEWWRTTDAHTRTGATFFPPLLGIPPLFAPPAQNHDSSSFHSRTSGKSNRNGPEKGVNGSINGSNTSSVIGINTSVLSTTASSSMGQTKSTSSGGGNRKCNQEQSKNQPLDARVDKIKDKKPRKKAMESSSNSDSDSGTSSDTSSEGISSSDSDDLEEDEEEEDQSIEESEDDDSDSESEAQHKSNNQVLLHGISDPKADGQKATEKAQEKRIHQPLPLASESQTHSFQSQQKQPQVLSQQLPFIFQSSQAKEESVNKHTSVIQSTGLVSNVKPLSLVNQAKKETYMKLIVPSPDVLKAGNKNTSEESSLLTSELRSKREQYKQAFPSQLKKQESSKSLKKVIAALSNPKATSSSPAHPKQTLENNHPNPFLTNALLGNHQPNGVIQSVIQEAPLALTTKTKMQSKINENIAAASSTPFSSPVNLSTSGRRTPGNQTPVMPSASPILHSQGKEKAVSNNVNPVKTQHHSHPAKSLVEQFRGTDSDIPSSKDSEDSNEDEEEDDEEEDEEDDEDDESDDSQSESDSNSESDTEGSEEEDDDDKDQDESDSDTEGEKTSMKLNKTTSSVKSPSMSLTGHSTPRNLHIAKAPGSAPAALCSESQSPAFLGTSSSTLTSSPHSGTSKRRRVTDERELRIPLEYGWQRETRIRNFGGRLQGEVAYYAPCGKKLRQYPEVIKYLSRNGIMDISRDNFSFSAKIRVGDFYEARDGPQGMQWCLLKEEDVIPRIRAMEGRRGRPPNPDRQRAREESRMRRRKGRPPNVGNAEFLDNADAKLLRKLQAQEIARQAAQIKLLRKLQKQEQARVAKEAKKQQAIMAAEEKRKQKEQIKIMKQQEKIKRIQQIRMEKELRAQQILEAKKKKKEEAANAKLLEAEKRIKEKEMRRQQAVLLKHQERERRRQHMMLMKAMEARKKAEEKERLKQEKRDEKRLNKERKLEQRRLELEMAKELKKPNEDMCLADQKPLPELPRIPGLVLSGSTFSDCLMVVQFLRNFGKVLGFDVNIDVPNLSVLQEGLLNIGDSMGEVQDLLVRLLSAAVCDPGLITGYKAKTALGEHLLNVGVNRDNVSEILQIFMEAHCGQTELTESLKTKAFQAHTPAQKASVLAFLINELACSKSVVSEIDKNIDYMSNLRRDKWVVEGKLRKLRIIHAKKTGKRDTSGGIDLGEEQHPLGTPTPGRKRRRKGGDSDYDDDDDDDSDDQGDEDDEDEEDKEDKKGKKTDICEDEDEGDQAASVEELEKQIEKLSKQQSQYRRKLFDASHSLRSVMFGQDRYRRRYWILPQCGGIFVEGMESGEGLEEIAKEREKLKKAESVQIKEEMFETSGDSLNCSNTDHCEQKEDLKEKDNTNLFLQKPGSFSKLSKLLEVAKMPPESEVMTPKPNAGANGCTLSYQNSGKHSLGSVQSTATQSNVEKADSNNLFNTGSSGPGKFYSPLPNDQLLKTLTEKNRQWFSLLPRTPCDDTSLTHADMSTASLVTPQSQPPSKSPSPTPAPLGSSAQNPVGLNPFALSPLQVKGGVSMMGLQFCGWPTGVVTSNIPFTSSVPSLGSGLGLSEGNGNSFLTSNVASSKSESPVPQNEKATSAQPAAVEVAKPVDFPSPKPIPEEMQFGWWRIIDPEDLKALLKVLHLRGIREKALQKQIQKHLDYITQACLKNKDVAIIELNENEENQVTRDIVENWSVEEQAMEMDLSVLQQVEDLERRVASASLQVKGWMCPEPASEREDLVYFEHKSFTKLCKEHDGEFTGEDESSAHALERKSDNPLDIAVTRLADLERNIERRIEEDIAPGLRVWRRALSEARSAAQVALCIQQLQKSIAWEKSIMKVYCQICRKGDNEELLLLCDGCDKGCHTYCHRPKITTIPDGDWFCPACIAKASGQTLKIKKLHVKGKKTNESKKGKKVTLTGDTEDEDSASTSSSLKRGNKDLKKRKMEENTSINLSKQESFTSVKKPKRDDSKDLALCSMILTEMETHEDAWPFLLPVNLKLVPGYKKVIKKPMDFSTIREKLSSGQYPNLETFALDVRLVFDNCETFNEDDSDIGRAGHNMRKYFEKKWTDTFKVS
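AlphaScreen luminescence quantifies BAZ2B engagement of H3K14Ac peptide; the protein and biotinylated peptide are both at 50 nM final, buffer PBS pH 7.4 with 0.01% Tween-20, all steps at room temperature.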
GCN5L2 inh – blocks human GCN5L2 histone acetyltransferase | GCN5L2 HAT assay, ThioGlo1 CoA-SH fluorescence | Potency, µM (titrated, usually from 58.9 µM), without a hit: at the highest dose activity change, negative = inhibition, hits mostly inhibitors | hit rate 0.21% among 390,000; further: potency means the concentration at half of the fitted maximal effect; on the % scale 0 is the no-effect control and ±100 the full control effect
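Free CoA generated was detected with ThioGlo1 (50uM) fluorescence at Ex340nm/Em540nm, read immediately and after 20 min at room temperature. Enzyme, 20 nM in HEPES pH 7.5 buffer, saw compounds 15 min before adding 75uM H3(1-25) peptide and 70uM acetyl-CoA.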
PLK1 PBD inh – inhibitors of human PLK1 polo-box domain binding; P53350; Plk1 PBD binding of FITC phosphopeptide, fluorescence polarization; Potency, µM, inactives show max response, negative = inhibition, hits mostly inhibitors; hit rate 2.8% among 360,000; AID 720504; further: potency means the concentration at half of the fitted maximal effect; series mostly up to about 57 µM; on the % scale 0 is the no-effect control and ±100 the full control effect; nearly all actives have a fitted effect of over 65% in size
JMJD2A Tudor – inhibitors of human JMJD2A Tudor domain; O75164; AlphaScreen JMJD2A-Tudor / H3K4me3 peptide binding; Potency, µM (series often up to 114 µM), inactives show top-dose activity change, negative = inhibition, most hits filed as inhibitors; hit rate 4.4% among 390,000; AID 504339; further: potency means the concentration at half of the fitted maximal effect; on the % scale 0 is the no-effect control and ±100 the full control effect; nearly all actives have a fitted effect of over 50% in size
An asterisk follows results filed as active; ? = inconclusive; nt = no result given; [ ] = remark or other dose. This is a sample that favours compounds with a hit; in the whole collection about 7% have one here. Unless noted, the call rests on the fitted dose curve; in most records, active means well fitted curve in the direction sought with a large enough effect; inconclusive means small, poorly fitted or top-dose-only effect, or another doubt; inactive means no such curve, though single readings can be large; an effect the other way counts as inactive or inconclusive.

SMILES	HP1b binding inh	PI5P4K alpha inh	BAZ2B block	GCN5L2 inh	PLK1 PBD inh	JMJD2A Tudor
CCOC(=O)c1c(C)[nH]c(O)c1C=Nc1ccccc1	-17%	1	50µM*	-15%	-12%	?
Cc1cc(NC(=O)CN2CCCC(C)C2)no1 (stereo not drawn)	50µM*	-3	1%	3%	-4%	2.8µM*
Cc1cc(C=O)c(C)n1-c1ccc(NC2CCCC2)c([N+](=O)[O-])c1	32µM*	9	-11%	-9%	3%	20µM*
COc1ccc(S(=O)(=O)N(C)C[C@@H]2Oc3c(NS(=O)(=O)c4cn(C)cn4)cccc3C(=O)N([C@@H](C)CO)C[C@@H]2C)cc1	40%	2	nt	2%	-20%	-14%
O=[N+]([O-])c1cc([N+](=O)[O-])c(Oc2ccc(Br)cc2Br)cc1NN1CCCCC1	?	0	?	-5%	?	10µM*
CCOC(=O)C1CCN(C(=O)COC(=O)c2oc3ccccc3c2C)CC1	8%	5	0%	-1%	-9%	-16%
CC(NC(=O)c1ccc(N2CCCC2)c([N+](=O)[O-])c1)c1ccc(S(N)(=O)=O)cc1 (stereo not drawn)	2%	-3	-28%	-14%	-8%	?
C#CCOCCOCCOCCNc1nc(N2CCN(C(=O)[C@H](CCCCN)n3cc(C(N)CO)nn3)CC2)nc(N2CCN(C(=O)[C@H](CCC(=O)O)n3cc(C(N)Cc4ccc(O)cc4)nn3)CC2)n1 (stereo partly drawn)	nt	nt	18µM*	-9%	nt	nt
CN(C)c1ccc(/C=N/NC(=O)c2ccccc2)cc1	28%	-3	-30%	-7%	-5%	-17%
O=C(CSc1nc(NS(=O)(=O)c2ccccc2)cc(=O)[nH]1)Nc1ccc(F)cc1	8%	nt	?	?	-20%	56µM*
CCCn1c(=O)c2ccccc2n2c(SCC(=O)NCc3cccs3)nnc12	2%	-8	-1%	-6%	27µM*	25µM*
Cc1cc(C(=O)c2cccs2)c(N)s1	?	nt	-55%	-7%	24µM*	?
Cc1ccc(NC(=O)N2CCc3cc(S(=O)(=O)N4CCC(C)CC4)ccc32)cc1F	27%	nt	-2%	0%	nt	1%
O=[N+]([O-])c1cccnc1Sc1ccc(F)cc1	?	2	nt	nt	-4%	?
CC[C@H]1C/C=C\Cc2ccccc2[C@@H](C(=O)C[C@@H](O)CC(C)=O)OC1=O	27%	-3	nt	-3%	-7%	-13%
CCOC(=O)CSC1=C(C#N)C(c2ccc(C)s2)CC(=O)N1 (stereo not drawn)	35%	nt	4%	-4%	3%	-14%
Cc1ccc(NC2=C(Cl)C(=O)OC2NC(=O)c2ccccc2)cc1 (stereo not drawn)	15%	0	-5%	0%	-25%	-8%[57.1 µM]
O=c1/c(=C/c2ccccn2)sc2nc3ccccc3n12	26%	-1	2%	-4%	-14%	?
Cc1ccc(/C=C/c2nc3ccccc3[nH]2)o1	?	-66*	-34%	-14%	27µM*	50µM*
COc1ccc(OC)c(-c2cc(C3CCN(c4ncccc4[N+](=O)[O-])CC3)[nH]n2)c1	?	13	13µM*	-6%	0%	25µM*
Cc1noc(C)c1C(=O)N1CCCC(C(=O)c2cccc(C(F)(F)F)c2)C1 (stereo not drawn)	38%	-2	10%	-22%	4%	-3%
O=C(Nc1ccc(Cl)cc1)OCCn1nnnc1C(c1ccccc1Cl)N1CCOCC1 (stereo not drawn)	-18%	-1	-3%[57.1 µM]	-7%	21µM*	35µM*
S=c1[nH]nc(-c2ccncc2)n1/N=C/c1cccc2ccccc12	nt	nt	-7%	-6%	nt	nt
COCCN(CC(=O)Nc1cccc(C)c1C)C(=O)c1ccc(S(=O)(=O)N2CCOCC2)cc1	1%	-5	10%	-6%	-3%	-21%
CN(C)C(=O)c1ccc2c(c1)N(CC(=O)NCc1ccccc1Cl)C(=O)C1CCCCN21 (stereo not drawn)	24%[57 µM]	nt	-5%	-9%	nt	-6%

Compound activity: PubChem, National Center for Advancing Translational Sciences (NCATS)
